# Test results reported in ChEMBL document CHEMBL1961873, “Compounds: GSK PKIS; Assays: Nanosyn kinase panel” (2012).
# Assays:
# [1] = target: Protein kinase C gamma type (Homo sapiens) (UniProt P05129); conditions: at 1 µM;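 further: each value is an averaged percent inhibition of the enzyme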
# [2] = target: T1, Protein kinase C iota type (Homo sapiens) (UniProt P41743); conditions: at 0.1 µM
# T1 sequence (whole entry): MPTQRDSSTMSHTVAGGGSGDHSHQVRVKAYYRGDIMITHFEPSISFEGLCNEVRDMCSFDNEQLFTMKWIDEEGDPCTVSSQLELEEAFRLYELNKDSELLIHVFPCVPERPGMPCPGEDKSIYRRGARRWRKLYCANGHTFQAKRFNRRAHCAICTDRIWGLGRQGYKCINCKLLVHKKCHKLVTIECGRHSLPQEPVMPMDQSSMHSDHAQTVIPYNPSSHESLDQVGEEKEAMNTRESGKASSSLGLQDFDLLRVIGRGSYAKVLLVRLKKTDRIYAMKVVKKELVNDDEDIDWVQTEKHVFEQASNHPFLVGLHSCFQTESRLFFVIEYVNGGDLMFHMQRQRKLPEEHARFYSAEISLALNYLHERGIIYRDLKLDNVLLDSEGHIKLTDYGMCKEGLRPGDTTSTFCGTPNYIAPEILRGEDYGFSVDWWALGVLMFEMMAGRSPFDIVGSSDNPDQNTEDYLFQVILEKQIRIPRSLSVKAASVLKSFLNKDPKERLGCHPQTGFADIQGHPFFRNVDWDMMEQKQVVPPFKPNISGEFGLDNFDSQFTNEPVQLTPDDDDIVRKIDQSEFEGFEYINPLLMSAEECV
# [3] = target: T1, Protein kinase C iota type (Homo sapiens); conditions: at 1 µM
# [4] = target: Protein kinase C theta type (Homo sapiens) (UniProt Q04759); conditions: at 0.1 µM
# [5] = target: Protein kinase C theta type (Homo sapiens) (UniProt Q04759); conditions: at 1 µM
# [6] = target: Protein kinase C beta type (Homo sapiens) (UniProt P05771); conditions: at 0.1 µM
# [7] = target: Protein kinase C beta type (Homo sapiens) (UniProt P05771); conditions: at 1 µM
# [8] = target: T2, Serine/threonine-protein kinase D1 (Homo sapiens) (UniProt Q15139); conditions: at 0.1 µM
# T2 sequence (whole entry): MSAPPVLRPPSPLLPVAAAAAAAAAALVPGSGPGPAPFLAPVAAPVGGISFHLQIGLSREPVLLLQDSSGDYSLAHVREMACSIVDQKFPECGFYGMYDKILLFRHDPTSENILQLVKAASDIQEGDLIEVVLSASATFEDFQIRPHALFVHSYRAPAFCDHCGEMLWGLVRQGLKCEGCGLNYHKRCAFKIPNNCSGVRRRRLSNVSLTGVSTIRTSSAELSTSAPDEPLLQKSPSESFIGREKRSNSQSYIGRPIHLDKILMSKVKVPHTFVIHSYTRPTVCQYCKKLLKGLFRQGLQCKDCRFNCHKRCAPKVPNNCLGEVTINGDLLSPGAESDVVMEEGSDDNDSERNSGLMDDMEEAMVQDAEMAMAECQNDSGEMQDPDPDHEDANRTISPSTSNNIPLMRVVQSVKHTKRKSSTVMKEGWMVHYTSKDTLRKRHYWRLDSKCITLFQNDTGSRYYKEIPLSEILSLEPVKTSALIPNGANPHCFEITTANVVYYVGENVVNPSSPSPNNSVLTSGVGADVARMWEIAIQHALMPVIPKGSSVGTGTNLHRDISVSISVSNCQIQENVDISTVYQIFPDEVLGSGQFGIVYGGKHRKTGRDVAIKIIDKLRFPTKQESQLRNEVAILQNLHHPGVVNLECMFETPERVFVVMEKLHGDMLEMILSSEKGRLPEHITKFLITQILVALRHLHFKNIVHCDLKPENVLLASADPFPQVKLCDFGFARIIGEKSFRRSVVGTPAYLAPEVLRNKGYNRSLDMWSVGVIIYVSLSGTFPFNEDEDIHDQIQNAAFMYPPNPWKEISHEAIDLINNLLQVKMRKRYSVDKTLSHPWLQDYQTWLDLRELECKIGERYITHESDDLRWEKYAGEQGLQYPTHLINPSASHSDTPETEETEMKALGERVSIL
# [9] = target: T2, Serine/threonine-protein kinase D1 (Homo sapiens); conditions: at 1 µM
# [10] = target: T3, Serine/threonine-protein kinase D2 (Homo sapiens) (UniProt Q9BZL6); conditions: at 0.1 µM;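 further: reported percent inhibition values are means, part of the GSK PKIS kinase panel screen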
# T3 sequence (whole entry): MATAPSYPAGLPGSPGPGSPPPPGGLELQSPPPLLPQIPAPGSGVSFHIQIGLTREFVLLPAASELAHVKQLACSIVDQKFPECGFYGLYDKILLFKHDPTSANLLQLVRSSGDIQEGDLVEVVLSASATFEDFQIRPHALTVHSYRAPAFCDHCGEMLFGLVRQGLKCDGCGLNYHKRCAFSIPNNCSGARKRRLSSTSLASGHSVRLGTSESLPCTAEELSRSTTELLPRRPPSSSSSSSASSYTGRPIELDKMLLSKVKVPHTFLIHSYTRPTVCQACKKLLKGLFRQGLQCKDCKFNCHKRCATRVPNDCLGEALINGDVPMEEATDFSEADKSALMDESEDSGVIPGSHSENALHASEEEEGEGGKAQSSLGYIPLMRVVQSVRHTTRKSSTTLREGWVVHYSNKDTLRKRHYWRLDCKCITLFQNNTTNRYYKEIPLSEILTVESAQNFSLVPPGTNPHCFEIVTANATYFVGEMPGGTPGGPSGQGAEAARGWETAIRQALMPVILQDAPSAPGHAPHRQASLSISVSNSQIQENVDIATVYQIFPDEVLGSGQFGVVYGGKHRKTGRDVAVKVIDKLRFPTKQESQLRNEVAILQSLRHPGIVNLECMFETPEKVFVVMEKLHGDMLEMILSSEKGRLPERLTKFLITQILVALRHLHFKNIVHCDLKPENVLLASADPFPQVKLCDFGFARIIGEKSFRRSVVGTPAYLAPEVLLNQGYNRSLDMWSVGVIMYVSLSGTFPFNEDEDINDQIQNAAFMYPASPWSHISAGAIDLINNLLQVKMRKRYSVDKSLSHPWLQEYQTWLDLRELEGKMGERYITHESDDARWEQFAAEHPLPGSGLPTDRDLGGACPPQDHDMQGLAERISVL
# Sequence of Protein kinase C theta type (Homo sapiens) (Q04759 whole entry, looked up): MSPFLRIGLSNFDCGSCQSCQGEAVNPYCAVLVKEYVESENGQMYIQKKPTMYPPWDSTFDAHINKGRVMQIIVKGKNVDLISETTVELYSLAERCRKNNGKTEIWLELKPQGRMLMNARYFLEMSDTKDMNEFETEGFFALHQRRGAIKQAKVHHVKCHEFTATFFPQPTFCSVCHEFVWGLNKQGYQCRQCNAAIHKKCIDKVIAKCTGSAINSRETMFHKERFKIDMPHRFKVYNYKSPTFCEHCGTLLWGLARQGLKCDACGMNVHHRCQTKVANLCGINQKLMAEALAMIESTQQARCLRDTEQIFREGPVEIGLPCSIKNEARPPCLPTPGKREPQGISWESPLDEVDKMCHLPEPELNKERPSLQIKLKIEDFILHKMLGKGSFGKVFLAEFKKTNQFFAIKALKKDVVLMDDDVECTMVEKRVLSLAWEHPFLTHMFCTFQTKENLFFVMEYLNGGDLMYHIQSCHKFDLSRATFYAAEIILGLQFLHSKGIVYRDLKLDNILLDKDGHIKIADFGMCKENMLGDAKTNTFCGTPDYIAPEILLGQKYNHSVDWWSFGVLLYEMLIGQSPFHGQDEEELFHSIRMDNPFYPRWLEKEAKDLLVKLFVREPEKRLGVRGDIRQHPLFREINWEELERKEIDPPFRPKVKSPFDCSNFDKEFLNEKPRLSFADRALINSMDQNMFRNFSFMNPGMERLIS
# Sequence of Protein kinase C beta type (Homo sapiens) (P05771 2-671 limits assumed): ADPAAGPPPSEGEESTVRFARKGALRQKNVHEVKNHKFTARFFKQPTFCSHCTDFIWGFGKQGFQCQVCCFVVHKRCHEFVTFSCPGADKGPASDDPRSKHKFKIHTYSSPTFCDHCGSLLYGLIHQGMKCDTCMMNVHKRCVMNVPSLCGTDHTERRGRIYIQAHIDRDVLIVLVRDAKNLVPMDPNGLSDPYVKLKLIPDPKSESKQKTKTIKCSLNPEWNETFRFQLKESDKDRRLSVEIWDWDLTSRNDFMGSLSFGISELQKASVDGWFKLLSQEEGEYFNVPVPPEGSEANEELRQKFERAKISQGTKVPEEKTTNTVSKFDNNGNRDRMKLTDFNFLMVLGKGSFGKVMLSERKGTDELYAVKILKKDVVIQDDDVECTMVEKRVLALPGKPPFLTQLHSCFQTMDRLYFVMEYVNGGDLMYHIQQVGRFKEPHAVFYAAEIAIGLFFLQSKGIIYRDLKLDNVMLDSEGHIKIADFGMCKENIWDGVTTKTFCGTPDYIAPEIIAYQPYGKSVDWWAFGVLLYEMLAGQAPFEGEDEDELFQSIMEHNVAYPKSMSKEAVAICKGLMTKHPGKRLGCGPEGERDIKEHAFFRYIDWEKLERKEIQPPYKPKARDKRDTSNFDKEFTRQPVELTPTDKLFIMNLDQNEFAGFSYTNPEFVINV
Structure (SMILES),inhibition [1],inhibition [2],inhibition [3],inhibition [4],inhibition [5],inhibition [6],inhibition [7],inhibition [8],inhibition [9],inhibition [10]
COc1cccc(-n2nc(C)c3c(N/N=C(\C)c4ccncc4)ncnc32)c1,-0.03%,-1.18%,-0.8%,-0.03%,-0.11%,0.75%,0.46%,0.01%,0.3%,0.82%
C[C@@H](Oc1cc(-n2cnc3ccc(OC[C@@H](O)CO)cc32)sc1C(N)=O)c1ccccc1Cl,-0.26%,-0.24%,1.09%,-0.9%,0.85%,-1.05%,2.03%,-1.17%,0.36%,0.81%
COc1cc(Nc2nccc(-c3cnn4ncccc34)n2)cc(OC)c1,16.8%,-0.04%,0.62%,0.09%,6.77%,1.8%,16.9%,1.77%,16.4%,2.57%
Cc1ccc2c(c1)/C(=N/Nc1ccc(S(N)(=O)=O)cc1)C(=O)N2,-1.54%,-1.59%,0.19%,-0.6%,-1.65%,0.19%,0.09%,0.96%,1.76%,1.62%
CN(C)CCCn1c(-c2nonc2N)nc2cnccc21,4.25%,2.62%,3.77%,2.2%,1.32%,2.32%,4.48%,3.41%,7.59%,4.15%
COC(=O)c1cncc(/C=C/c2c(C)cc(O)cc2C)c1,3.93%,2.79%,0.49%,2.55%,3.44%,-1.36%,2.82%,3.37%,5%,3.87%
NS(=O)(=O)c1ccc(-c2cc3ccncc3cc2OCc2ccccc2)cc1,4.49%,0.19%,0.28%,1.18%,2.98%,0.66%,1.74%,2.19%,2.75%,2.47%
CS(=O)(=O)Nc1cccc(-c2ccc3c(NC(=O)C4CC4)n[nH]c3c2)c1,1.59%,0.49%,0.91%,-0.5%,-0.76%,-0.25%,0.61%,0.96%,2.34%,2.1%
Cc1nc(-c2ccccc2)n2nc(NCCCN3CCOCC3)ncc12,4.35%,-0.08%,-1.15%,1.47%,-0.08%,1.18%,2.05%,2.52%,3.13%,2.7%
NS(=O)(=O)c1ccc(Nc2cc(-c3cccc(O)c3)n[nH]2)cc1,5.97%,2.37%,3.83%,3.09%,3.2%,1.35%,3.75%,4.8%,11.4%,5.45%
CN(C)c1cc2c(Nc3ccc4c(cnn4Cc4ccccc4)c3)ncnc2cn1,-1.38%,0.79%,1.74%,0.5%,0.28%,0.51%,0.93%,2.68%,5.12%,3.3%
COc1cc2ncnc(Nc3ccc4c(cnn4Cc4ccccc4)c3)c2cc1OC,2.04%,0.72%,0.48%,0.78%,0.99%,0.94%,0.88%,2.89%,5.2%,2.96%
COc1cccc(-n2ncc3c(N/N=C/c4ccc(C)cc4)ncnc32)c1,-9.04%,1.65%,1.86%,3.03%,4.16%,1.4%,2.79%,6.31%,10.7%,6.6%
[O-][S+]1CCN(Cc2ccc(-c3ccc4ncnc(Nc5ccc(OCc6ccccc6)c(Cl)c5)c4c3)o2)CC1,3.28%,1.72%,1.88%,1.06%,1.03%,0.97%,2.88%,1.74%,2.75%,1.16%
O=C1Nc2ccc(-c3cccnc3)cc2C1=Cc1cc(Br)c(O)c(Br)c1,6.29%,1.6%,3.35%,1.77%,2.57%,0.86%,1.44%,2.94%,4.25%,3.88%
CCn1c(-c2nonc2N)nc2ccc(F)cc21,5.71%,2.23%,1.51%,4.58%,6.97%,1.15%,4.26%,4.58%,6.64%,5.68%
Nc1nccc(C#Cc2cncnc2Nc2ccc(OCc3cccc(F)c3)c(Cl)c2)n1,4.21%,1.86%,3.2%,2.44%,1.22%,0.73%,1.49%,3.68%,6.75%,4.56%
